Autofluor 339: intrinsic fluorescence of library compounds, ex339/em460 – biochemical, MLSMR library, data from DPM-DC assay, artefact control, profiling panel; hit rate 5.5% among 65,000; compound autofluorescence, ex339/em460 nm, NADH buffer; active compounds read high; 1 = no-compound wells, NADH background; fluorescence fold increase at 10 µM;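 active = at 10 µM, mean starting fluorescence two-fold or more over control wells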;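 note: signal is the first read of a kinetic run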
M1 antag: M1 muscarinic receptor (rat) antagonism; P08482; CHO-M1 cells, Fluo-4 calcium, ACh EC80 antagonist mode; active compounds read low; B-score at 10 µM; hit rate 3.4% among 64,000;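 active = calcium fluorescence response, raw or row-and-column corrected B-score, differing from the plate sample mean either way at a set confidence level, mostly lower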
BAP1 inh: blocks human BAP1 ubiquitin-AMC hydrolysis. recombinant BAP1, Ub-AMC hydrolysis fluorescence kinetic; active compounds read low. Q92560. calls only at 20 µM. hit rate 0.48% among 72,000;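 active = activity remaining at or below 50% of control, provided the compound also passes the data quality filters; inactive = the rest, including low values that fail the filters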
Target sequence (Q92560 whole entry, looked up): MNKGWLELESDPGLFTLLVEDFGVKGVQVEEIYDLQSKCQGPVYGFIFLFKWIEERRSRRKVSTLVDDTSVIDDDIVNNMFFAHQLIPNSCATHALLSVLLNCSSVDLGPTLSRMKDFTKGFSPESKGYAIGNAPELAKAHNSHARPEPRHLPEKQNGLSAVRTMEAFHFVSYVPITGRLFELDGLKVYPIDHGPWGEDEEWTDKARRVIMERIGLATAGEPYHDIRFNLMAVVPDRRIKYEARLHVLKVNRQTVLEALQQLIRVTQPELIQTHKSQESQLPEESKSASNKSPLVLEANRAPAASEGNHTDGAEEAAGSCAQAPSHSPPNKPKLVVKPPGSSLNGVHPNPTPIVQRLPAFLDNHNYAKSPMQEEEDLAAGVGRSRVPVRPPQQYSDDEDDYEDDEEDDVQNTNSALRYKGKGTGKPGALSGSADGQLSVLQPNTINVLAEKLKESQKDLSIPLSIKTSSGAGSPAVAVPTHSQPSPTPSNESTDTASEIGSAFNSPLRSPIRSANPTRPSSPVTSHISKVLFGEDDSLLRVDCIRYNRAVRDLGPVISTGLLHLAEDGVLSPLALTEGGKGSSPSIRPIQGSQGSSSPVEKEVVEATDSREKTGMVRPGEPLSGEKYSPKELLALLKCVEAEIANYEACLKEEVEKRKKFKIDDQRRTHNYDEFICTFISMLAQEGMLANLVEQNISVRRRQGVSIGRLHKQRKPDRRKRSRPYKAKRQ
M1 ag: activates the M1 muscarinic receptor | CHO-M1 cells, Fluo-4 calcium fluorescence, agonist mode; active compounds read high | B-score at 10 µM | hit rate 3% among 64,000 | AID 626;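 active = fluorescence rise, raw or as B-score row- and column-corrected plate score, outside the 99.7% band of its plate's samples, either direction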
WNV protease inh: inhibitors of West Nile virus NS2B-NS3 protease; P06935; hit rate 0.18% among 65,000; z-score (concentration not given with the values); WNV NS2B-NS3 protease, fluorogenic substrate Ex360/Em465; active compounds read low; in the data active = z-score below about -3
A340 absorber: compounds absorbing at 340 nm; fold change at 10 µM; 65,000 tested, under 10 active; compound absorbance at 340 nm, fold over control; AID 708;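 active = at 10 µM dose, initial 340 nm absorbance at least 2 fold that of control wells; inactive = change under 2 fold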;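 note: initial absorbance extrapolated from kinetic A340 decline of NADH oxidation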
M1 antag confirm: confirmation of rat M1 muscarinic receptor antagonists | shares compounds with M1 antag | hit rate 43% among 1,700 | CHO-M1 cells, Fluo-4 calcium, ACh EC80 antagonism; active compounds read low | calcium response (max-min fluorescence) at 10 µM;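 active = calcium response below the same-plate mean of wells given acetylcholine alone at its 80%-effect dose, minus 3 SD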
mGluR4 antag: mGluR4 (human) activity, M1 antagonist secondary assay. shares compounds with M1 antag. CHO-mGluR4 calcium flux, Fluo-4 fluorescence, glutamate EC80; active compounds read low. fluorescence response (max-min) at 10 µM. hit rate 0.9% among 1,700;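 active = fluorescence response below the plate's average for near-maximal glutamate wells, less 3 SD of those wells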;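 note: raw unnormalized fluorescence span taken in the window right after glutamate addition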
Large screens that a line does not name were inactive (follow-up assays come after a bar, where shown). A selection: hits, their analogues and other compounds. The true share with any hit is near 9.7%.

Cc1c(N=CC=Nc2c(C)n(C)n(-c3ccccc3)c2=O)c(=O)n(-c2ccccc2)n1C	none (no result: M1 antag, M1 ag)
CC(C)CC(=O)N1CCN(C(=O)c2cccc(F)c2)CC1	M1 antag -2.2 | M1 antag confirm inactive | mGluR4 antag inactive
COCCSc1nc2sc3c(c2c(=O)n1-c1ccccc1)CCN(C)C3	M1 antag -3 (no result: Autofluor 339, BAP1 inh, WNV protease inh, A340 absorber) | M1 antag confirm inactive | mGluR4 antag inactive
Cc1ccc2oc(-c3ccc(C)c(NC(=O)c4ccc([N+](=O)[O-])cc4)c3)nc2c1	none (no result: Autofluor 339, M1 antag, M1 ag, WNV protease inh, A340 absorber)
O=C1c2cccc3cccc(c23)C(=O)N1CCN1CCN(C(=O)C23CC4CC(CC(C4)C2)C3)CC1	none (no result: Autofluor 339, M1 antag, M1 ag, WNV protease inh, A340 absorber)
CCCN(CCO)Cc1ccc(Cl)c(Cl)c1	none
Cc1cc2oc(=O)c3c(c2cc1OC(=O)c1ccco1)CCCC3	none (not shown: BAP1 inh)
CCOC(=O)c1nn2c(C(F)(F)F)cc(-c3ccc(Br)cc3)nc2c1Cl	none (no result: Autofluor 339, M1 antag, M1 ag, WNV protease inh, A340 absorber)
CCOC(=O)c1c(NC(=O)CSc2nnc(-c3ccccc3)n2CC)sc(C(C)=O)c1C	M1 antag -1.2 | M1 antag confirm inactive | mGluR4 antag inactive
COC(=O)CSc1ncccc1-c1nc2ccccc2[nH]1	M1 antag -2.3 | M1 antag confirm inactive | mGluR4 antag inactive
Cc1ccc(S(=O)(=O)N2CCOCC2)cc1C(=O)NCc1ccco1	none
CCN1CCN(c2nc3c(c(=O)n(C)c(=O)n3C)n2Cc2cccc3ccccc23)CC1	M1 antag -3.3 | M1 antag confirm 429 | mGluR4 antag inactive
O=C(Nc1ccc(S(=O)(=O)N2CCOCC2)cc1)c1ccc(Cl)cc1	none
Cc1ccc(N2C(=O)C3C4c5ccccc5C(C(=O)O)(c5ccccc54)C3C2=O)cc1Cl (stereo not given)	none (no result: Autofluor 339, M1 antag, M1 ag, WNV protease inh, A340 absorber)
O=C(CN1CCN(Cc2ccc3c(c2)OCO3)CC1)N1CCc2[nH]c3ccc(F)cc3c2C1	M1 antag -3.82 | M1 antag confirm inactive | mGluR4 antag inactive
CC(=O)N1N=C(c2ccc(Br)cc2)CC1c1ccc(N(C)C)cc1 (stereo not given)	none (no result: Autofluor 339, M1 antag, M1 ag, WNV protease inh, A340 absorber)
Cc1nc2cc(CO)ccc2n1C	M1 antag -5.1 | M1 antag confirm inactive | mGluR4 antag inactive
CN1CCN(C2=C(Cl)C(=O)N(CCc3ccccc3)C2=O)CC1	M1 antag -5.7 | M1 antag confirm 376 | mGluR4 antag inactive
O=C(CCS(=O)(=O)c1cccc2nsnc12)N1CCN(Cc2ccc3c(c2)OCO3)CC1	M1 antag -2.49 | M1 antag confirm inactive | mGluR4 antag inactive
CCOc1ccc(N(C)S(=O)(=O)c2ccc3[nH]cc(C(=O)NCC4CCCO4)c(=O)c3c2)cc1 (stereo not given)	none
Cc1ccc(S(=O)(=O)N(Cc2ccccc2)c2ccccc2)cc1	none (no result: Autofluor 339, M1 antag, M1 ag, WNV protease inh, A340 absorber)
COc1cc2ccccc2cc1C(=O)Nc1ccc2oc(-c3ccc(Br)cc3)nc2c1	none (no result: Autofluor 339, M1 antag, M1 ag, WNV protease inh, A340 absorber)
N#CC1=C(N)SC(N)=C(C#N)C1CCc1ccccc1	M1 antag -4.6 | M1 antag confirm inactive | mGluR4 antag inactive
CCOC(=O)c1[nH]c2ccc(Br)cc2c1NC(=O)CCN1CCCCC1	M1 antag -15 | M1 antag confirm 25 | mGluR4 antag 143
CCOC(=O)Nc1ccc2c(c1)N(C(=O)CCN1CCOCC1)c1ccccc1S2	M1 antag -6.5 | M1 antag confirm 434 | mGluR4 antag inactive
N#Cc1nc(-c2ccc(OCc3ccccc3)cc2)oc1NCc1cccnc1	none (not shown: BAP1 inh)
Nc1c(C(=O)NCC2CCCO2)c2nc3ccccc3nc2n1/N=C/c1ccncc1 (stereo not given)	none
CN(CCNC(=O)c1cc2c(=O)n(C)c3ccccc3c2n1C)Cc1ccccc1	M1 antag -3.8 | M1 antag confirm inactive | mGluR4 antag inactive
Nc1ccc(C(=O)Nc2ccc(Cc3ccc(NC(=O)c4ccc(N)cc4)cc3)cc2)cc1	none (no result: Autofluor 339, M1 antag, M1 ag, WNV protease inh, A340 absorber)
COc1ccccc1-c1c(C(F)(F)F)oc2cc(OC(=O)c3ccco3)ccc2c1=O	none (no result: Autofluor 339, M1 antag, M1 ag, WNV protease inh, A340 absorber)
Cc1cc(=O)n2nc(N3CCCC(C(=O)N4CCc5ccccc54)C3)sc2n1 (stereo not given)	M1 antag -12 | M1 antag confirm 33 | mGluR4 antag inactive
CCCNc1nc2c(c(=O)n(C)c(=O)n2C)n1CCc1ccccc1	none
COc1cc2c(C(=O)NCCCN3CC(C)CC(C)C3)cn(CC(C)C)c(=O)c2cc1OC (stereo not given)	M1 antag -2.5 (no result: BAP1 inh) | M1 antag confirm 499 | mGluR4 antag inactive
c1cnc(N2CC[N+]3(CCCC3)CC2)nc1	M1 antag -5 | M1 antag confirm 163 | mGluR4 antag inactive
COC(=O)c1[nH]c2ccc(C)cc2c1NC(=O)CCN1CCN(Cc2ccc3c(c2)OCO3)CC1	Autofluor 339 2.3, M1 antag -20 (not shown: BAP1 inh) | M1 antag confirm 38 | mGluR4 antag inactive
O=C(Cn1ccc2ccccc2c1=O)N1CCN(Cc2ccc3c(c2)OCO3)CC1	M1 antag -2.81 | M1 antag confirm inactive | mGluR4 antag inactive
CCOC(=O)c1[nH]c2ccc(Br)cc2c1NC(=O)CCN1CCC(C(=O)OCC)CC1	M1 antag -5.2 | M1 antag confirm 408 | mGluR4 antag inactive
CCOC(=O)c1cnc2ccccc2c1NCCO	M1 antag -2.92 (no result: BAP1 inh) | M1 antag confirm 409 | mGluR4 antag inactive
O=C(Nc1sc2c(c1C(=O)Nc1ccc(Cl)cc1)CCCC2)c1ccc([N+](=O)[O-])cc1	none (no result: Autofluor 339, M1 antag, M1 ag, WNV protease inh, A340 absorber)
Cc1cc(C)c2nc(NC3=NCN(CCN4CCOCC4)CN3)nc(C)c2c1	none
COc1ccc(Cl)cc1C(=O)N1CCC(Cc2ccccc2)CC1	none (no result: Autofluor 339, M1 antag, M1 ag, WNV protease inh, A340 absorber)
C=CCOC(=O)C1=C(C)NC(=O)NC1c1ccccc1 (stereo not given)	none (no result: Autofluor 339, M1 antag, M1 ag, WNV protease inh, A340 absorber)
CCOC(=O)N1CCC(N2C(=O)c3ccccc3C2Nc2cc(C(=O)OC)cc(C(=O)OC)c2)CC1 (stereo not given)	Autofluor 339 2.1, M1 antag -2.8 | M1 antag confirm inactive | mGluR4 antag inactive
CC1CCN(CCCNC(=O)c2coc3nc4ccccc4nc23)CC1	Autofluor 339 3.4, M1 antag -4.8 | M1 antag confirm 390 | mGluR4 antag inactive
Cc1nn(C)c(C)c1S(=O)(=O)Nc1ccc2c(c1)OCO2	M1 antag -5.9 | M1 antag confirm inactive | mGluR4 antag inactive
COc1cc(C(=O)N2CCN(C(=O)C3CC3)CC2)cc(OC)c1OC	M1 antag -3.1 | M1 antag confirm 543 | mGluR4 antag inactive
N=c1c2c(-c3ccccc3)c(-c3ccccc3)n(Cc3ccco3)c2ncn1CCN1CCOCC1	M1 antag -7.2 | M1 antag confirm 360 | mGluR4 antag inactive
O=C(CN1CCCc2ccccc21)NC(=O)NCc1ccco1	none
Oc1ccc(Nc2nc(NCC3CCCO3)c3ccccc3n2)cc1 (stereo not given)	M1 antag -5.7 | M1 antag confirm 483 | mGluR4 antag inactive
CCCCP(=O)(CCCC)c1ccccc1C(=O)O	M1 antag -3.73 | M1 antag confirm inactive | mGluR4 antag inactive
CCOC(=O)CSc1nc2ccccc2c(=O)n1CC1CCCO1 (stereo not given)	none
COC(=O)c1cc2sccc2n1Cc1nc(-c2ccc(OC)cc2)oc1C	M1 antag -2.6 | M1 antag confirm inactive | mGluR4 antag inactive
O=S(=O)(c1ccsc1)c1cccs1	none (no result: Autofluor 339, M1 antag, M1 ag, WNV protease inh, A340 absorber)
Nc1c(C(=O)NC2CCCC2)c2nc3ccccc3nc2n1N	none

Source: PubChem BioAssay
